This note sets out measurements from PubChem BioAssay (Tox21).

“And” between values parts separate entries of the source, which are not always exact repeats. Equal entries are not always repeated. Inconclusive results are not listed. The source made the active and inactive calls. Calls follow the shape of the full dose curve.
Potency is read from the fitted curve at half-maximal effect.

This experiment in a line: qHTS assay to identify small molecule agonists of the AP-1 signaling pathway - cell viability counter screen (AID 1159525). Also: nearly all actives have a fitted effect of over 55% in size. The following applies: ME-180 (cervical carcinoma) AP-1-bla cells viability, ATP luminescence, 5 h; series mostly up to 76.8 µM; viability change, negative = cytotoxic: at the top concentration. The source says:
National Center for Advancing Translational Sciences [NCATS]
NIH Chemical Genomics Center [NCGC]
U.S. Environmental Protection Agency [EPA]
National Institutes of Environmental Health Sciences [NIEHS]
National Toxicology Program [NTP]
U.S. Food and Drug Administration [FDA]
Activator protein-1 (AP-1), a transcription factor, plays an important role in tumor genesis by regulating genes involved in cell proliferation, differentiation, apoptosis, and angiogenesis. AP-1 activity is induced by a complex network of signaling pathways that involves extracellular signals, such as growth factors. The AP-1 protein complex formed from c-Fos and c-Jun binding to the AP-1 response element results in transcriptional activation of genes containing such elements within their promoter.
Low molecular weight molecules have been discovered and developed to modulate various components of these signaling pathways, for example, MAP kinase inhibitors. However, many points of pathway modulation remain untested due to the lack of chemical probes making this signaling locus of general interest.
Using a beta-lactamase reporter-gene under control of the AP-1 response element, a cell-based assay [CellSensor(TM) AP-1-bla ME-180 developed by Invitrogen Corp.] was used to measure EGF-induced signaling. The Tox21 10K library compounds were measured for their ability to positively modulate the action of EC50 EGF on reporter gene activity. Compounds were screened in a 15-pt titration series in 1536-well format. The cytotoxicity of the Tox21 compound library against this cell line was tested in parallel by measuring the intra cellular ATP content in the same wells.
Tox21 Assay Protocol Summary:
2500 cells/5uL in Opti-MEM medium containing 0.5% dialyzed FBS, 0.1 mM NEAA, 1 mM sodium pyruvate and 10 mM HEPES was dispensed into 1536-well black wall/clear bottom plates using a Multidrop dispenser and cells were cultured at 37 degrees Celsius overnight. Next day 23 nL of compounds dissolved in DMSO, positive controls or DMSO were delivered to each well using a pin tool. The plates were incubated at 37 degrees Celsius for 5 hours. 1 uL of LiveBLAzerTM B/G FRET substrate (Solution A+B+C+D) was added to each well using a Flying Reagent Dispenser. After incubated at room temperature for 2.5 hours the plates were measured on an EnVision plate reader at Excitation 405nm, Emission1=460nm and Emission 2=530nm. The %Activity was determined from the ratio of 460nm/530nm.
After the plates were read for Beta-Lactamase assay on Envision; 3 ul Cell Titer Glo (Promega) was added to measure the cytotoxicity and the plates were then incubated at RT in dark for 30 min. The luminescence was read on ViewLux (Perkin Elmer, Shelton, CT) using 6 sec exposure. ViewLux data was expressed as relative luminescence units.
For primary data analysis, raw plate reads for each titration point were first normalized relative to […] EGF control (100%) and DMSO only wells (basal, 0%).
For primary data analysis for viability assay, raw plate reads for each titration point were first normalized Tetra n-octyl ammonium bromide control (-100%) and DMSO (control, 100%).
With `CCOC(=O)NC(O)C(Cl)(Cl)Cl` (stereo not given), the “viability change, negative = cytotoxic” value was -4.2% [at 35.3 µM] (inactive).

As to `CC(C)(C)OOC(C)(C)CCC(C)(C)OOC(C)(C)C`, the “viability change, negative = cytotoxic” value was 4.4% (inactive).

Regarding `O=C(O)c1cc(Cl)ccc1Cl`, the “viability change, negative = cytotoxic” value is 3.46% (inactive).

Take `CCCCCl`: the “viability change, negative = cytotoxic” value is -8.6% (inactive).

In the case of `CCOP(=O)(O)C(N)=O`, the “viability change, negative = cytotoxic” value was 1.05% (inactive).

`O=C(O)C(Cl)(Cl)Br`: the “viability change, negative = cytotoxic” value was 0.67% (inactive).

As for `CN(C)N`, the “viability change, negative = cytotoxic” value is 1.44% (inactive).

Take `N#CC(C#N)=Cc1ccc(O)c(O)c1`: the “viability change, negative = cytotoxic” value was -2.69% [at 35.3 µM] (inactive).

On to `CCCCC1C(=O)NC(=O)N(C2CCCCC2)C1=O` (stereo not given), for which the “viability change, negative = cytotoxic” value was 2.96% [at 35.3 µM] (inactive).

For `C=CC(=O)NC(C)(C)CC(C)=O`, the “viability change, negative = cytotoxic” value was -8.69% (inactive).

On to `C=CCSSCC=C`, for which the “viability change, negative = cytotoxic” value is -2.53% (inactive).

Take `CN(C1CCCCC1)C1CCCCC1`: the “viability change, negative = cytotoxic” value was 1.13% (inactive).

Regarding `COc1cc(CC#N)cc(OC)c1OC`, the “viability change, negative = cytotoxic” value was -0.0369% [at 35.3 µM] (inactive).

Turning to `O=C([O-])c1ccccn1.O=C([O-])c1ccccn1.O=C([O-])c1ccccn1.[Cr+3]`, the “viability change, negative = cytotoxic” value was -0.803% (inactive).

Take `C[CH2][Hg][S]c1ccccc1C(=O)O`: the Potency is 4.36 µM (active) and 3.79 µM (active).

As to `CCOC(C(=O)OCCN(C)C)(c1ccccc1)c1ccccc1`, the “viability change, negative = cytotoxic” value was -5.11% [at 35.3 µM] (inactive).

Turning to `COP(=O)(OC)OC(Br)C(Cl)(Cl)Br` (stereo not given), the “viability change, negative = cytotoxic” value is 17.7% (inactive).

With `C#CC(O)(C=CCl)CC` (stereo not given), the “viability change, negative = cytotoxic” value is 0.857% [at 35.3 µM] (inactive).

In the case of `CCOP(=S)(OCC)SCSc1cc(Cl)ccc1Cl`, the “viability change, negative = cytotoxic” value was 0.552% (inactive).

With `C[C@@H]1C[C@@H]([C@H](O)CC2CC(=O)NC(=O)C2)C(=O)[C@@H](C)C1`, the Potency result was “inactive”.

As for `FC(Cl)(Cl)C(F)(Cl)Cl`, the “viability change, negative = cytotoxic” value is 1.5% (inactive).

For `OCCCl`, the “viability change, negative = cytotoxic” value was 7.15% (inactive).

For the compound `N#CC1(N=NC2(C#N)CCCCC2)CCCCC1`, the “viability change, negative = cytotoxic” value is -16.1% (inactive).

As to `CCOP(=S)(OCC)Oc1ccc(S(C)=O)cc1` (stereo not given), the “viability change, negative = cytotoxic” value was 5.41% (inactive).

With `C[N+](C)(C)CCOC(=O)C(O)(c1ccccc1)c1ccccc1`, the “viability change, negative = cytotoxic” value is -0.994% [at 35.3 µM] (inactive).

Turning to `Cc1ccccc1`, the “viability change, negative = cytotoxic” value is 1.16% (inactive).

Consider `CCOP(=O)(SC(C)CC)N1CCSC1=O` (stereo not given), for which the “viability change, negative = cytotoxic” value is 3.18% (inactive).

Take `O=C(O)c1cc(I)cc(I)c1I`: the “viability change, negative = cytotoxic” value was 4.75% (inactive).

`CC(Cc1ccccc1)NCc1ccccc1Cl` (stereo not given): the “viability change, negative = cytotoxic” value is -14.2% [at 35.3 µM] (inactive).

For the compound `CCCCCCCCCCCC[N+](C)(C)CCOc1ccccc1`, the Potency was 49 µM (active) and 23.9 µM (active).

For `c1ccc2c(c1)sc1ccccc12`, the Potency entry is “inactive”.

Consider `CCCCCCCCCCCCN=C(N)N`, for which the viability change, negative = cytotoxic was -1.76% [at 2.72 µM] (inactive).

As to `Clc1ccc2ccccc2c1`, the “viability change, negative = cytotoxic” value is 1.46% (inactive).

For the compound `O=C1c2ccccc2C(=O)N1SC(Cl)(Cl)Cl`, the Potency entry was “inactive”.

Regarding `Cc1ncc(C[n+]2csc(CCO)c2C)c(N)n1`, the “viability change, negative = cytotoxic” value is -26.6% (inactive).

Turning to `CCCCNC(=O)OCC#CI`, the Potency is 54.7 µM (active).

In the case of `CCC1(C2=NCCN2)Cc2ccccc2O1` (stereo not given), the “viability change, negative = cytotoxic” value is -2.22% [at 35.3 µM] (inactive).

For `CC(C)CCCCCCCOC(=O)c1ccccc1C(=O)OCCCCCCCC(C)C`, the “viability change, negative = cytotoxic” value was 16.6% (inactive).

Consider `CCCN(CCC)c1c([N+](=O)[O-])cc(C(C)C)cc1[N+](=O)[O-]`, for which the Potency result was “inactive”.

Take `Clc1ccc(Cl)c(Cl)c1`: the Potency result was “inactive”.
